From PubChem BioAssay AID1347172 (National Center for Advancing Translational Sciences (NCATS), 2019) come the findings set out here.

Results filed as inconclusive are left out. Where a call stands in place of a potency, no number is given. Active and inactive are the calls of the source. Calls come from the whole dose curve; as a rule, active = well fitted inhibition curve with a large enough effect; inconclusive = small, poorly fitted or top-dose-only effect; inactive = flat fitted curve, though single readings scatter.

A short description of the assay: Secondary qRT-PCR qHTS assay for selected Zika virus inhibitors. The following applies: Vero cells ZIKV infection, NS5 RNA qRT-PCR, 24 h; series mostly up to 32.6 µM. From the text:
Assay Submitters (PI): Avindra Nath, Ph.D., National Institute of Neurological Disorders and Stroke (NINDS), Bethesda, MD Radhakrishnan Padmanabhan, Ph.D., Georgetown University (GU), Washington D.C. Zika Virus causes congenital defects, including microcephaly and is associated with Guillain-Barre syndrome, eningoencephalitis and myelitis in infected adult. […] Using a target-based approach, we hope to establish a screening paradigm to uncover novel, cell-active NS2B-NS3 protease (Zika Virus) specific inhibitors from NCATS' collection of small molecules using qHTS. […] Four assay panel was created to identify potential Zika Virus inhibitors. Namely, (1) GU unlinked NS2B-NS3 AMC tagged protease qHTS, (2) GU unlinked NS2B-NS3 Rhodamine tagged protease qHTS, (3) NINDS linked NS2B-NS3 AMC tagged protease qHTS, (4) NINDS linked NS2B-NS3 Rhodamine tagged protease qHTS. Inhibitors of the Zika virus primary screens are confirmed using qRT-PCR secondary assays, qRT-PCR mCherry orthogonal assay, and qRT-PCR viability counterscreen. Early Translation Branch (ETB) National Center for Advancing Translational Sciences (NCATS), Rockville, MD National Institute of Health (NIH), Bethesda, Maryland
384-well ZIKV qRT-PCR Assay: Vero cells were treated with the indicated compounds at different concentrations, infected with ZIKV (MOI=1) and incubated at 37 degrees C for 3 hours to permit virus invasion. After 3 hr, supernatant was removed, and cells were washed once to remove extracellular virus. After a further 21 hr incubation, infected cells were washed three times with cold PBS (4 degrees C). Plates were then process using the TaqmanGene Expression Cells-to-Ct Kit (ThermoFisher Scientific) following the manufactures protocol. Primers directed to the NS5 sequence (F-[…]; R-GCTCGGCCAATCAGTTCA) along with Taqman probe (FAM-[…]-BHQ; Biosearch Technologies) were used to quantify drug inhibition of viral load. Reactions were run at initial 95 degrees C for 10 min, then 40 cycles of 95 degrees C for 20 sec and 60 degrees C for 40 sec using a LightCycler 480 (Roche). Relative viral copy numbers were generated by normalizing to cells treated with vehicle.

Turning to `C[C@]12CC[C@@H]3c4ccc(OC(=O)N(CCCl)CCCl)cc4CC[C@H]3[C@@H]1CC[C@@H]2O`, the Potency result was “inactive”.

Regarding `CN(C)[C@@H]1C(=O)C(C(N)=O)=C(O)[C@@]2(O)C(=O)C3=C(O)c4c(O)ccc(Cl)c4[C@@](C)(O)[C@H]3C[C@@H]12`, the Potency result is “inactive”.

On to `O=C(Nc1ccc(Br)cc1)c1cc(Br)cc(Br)c1O`, for which the Potency was 22.4 µM (active).

On to `Oc1c(Cl)c(Cl)c(Cl)c(Cl)c1Cl`, for which the Potency result is “inactive”.

For `CN(C)[C@@H]1C(=O)C(C(N)=O)=C(O)[C@@]2(O)C(=O)C3=C(O)c4c(O)cccc4[C@@](C)(O)[C@H]3C[C@@H]12`, the Potency result was “inactive”.
